Bioassay records: PubChem, several laboratories
An excerpt weighted towards active compounds, which were near 3.8% of everything screened.
697 NFkB inh: lowers PMA/ionomycin-induced NF-kB signal in 697 B cells; 697 B-cell NF-kB luciferase reporter, 16 h; inhibition, % at 4 µM; 330,000 compounds, 0.33% hits; AID 435022; in the data active = inhibition above about 35%
Shn3 inh set2: reduces Shn3 3'UTR luciferase signal in osteoblasts; AID 588674; inhibition, % at 12.5 µM; 360,000 compounds, 0.52% hits; Clone20 osteoblast Shn3 3'UTR firefly luciferase, 24 h;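 active = mean inhibition of at least 75% with every replicate also reaching 75%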;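 note: 0% = median of neutral control wells and 100% = pilot-screen positive control compound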
Jurkat NFkB inh: lowers PMA/ionomycin-induced NF-kB signal in Jurkat cells. AID 435003. 330,000 compounds, 0.53% hits. inhibition, % at 4 µM. PMA/ionomycin-induced NF-kB luciferase reporter, luminescence; in the data active = inhibition above about 50%
Gli-Sufu antag: blocks Gli-Sufu signaling in a luciferase reporter; Sufu-KO-LIGHT fibroblasts, Gli luciferase reporter luminescence; 340,000 compounds, 0.74% hits; AID 588413; inhibition, % at 5 µM;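 active = inhibition above about 55%, limit read from the data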;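 note: 0% = DMSO-treated cells and 100% = wells with medium but no cells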
Mdm2 MdmX PPI: human Mdm2/MdmX binding inhibition; SaOS-2 split-luciferase Mdm2/MdmX complementation, luminescence; inhibition, % at 8 µM; 330,000 compounds, 3% hits; AID 485346;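 active = inhibition of at least 50% at 8 µM in the primary screen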
Target sequence (O15151 whole entry, looked up): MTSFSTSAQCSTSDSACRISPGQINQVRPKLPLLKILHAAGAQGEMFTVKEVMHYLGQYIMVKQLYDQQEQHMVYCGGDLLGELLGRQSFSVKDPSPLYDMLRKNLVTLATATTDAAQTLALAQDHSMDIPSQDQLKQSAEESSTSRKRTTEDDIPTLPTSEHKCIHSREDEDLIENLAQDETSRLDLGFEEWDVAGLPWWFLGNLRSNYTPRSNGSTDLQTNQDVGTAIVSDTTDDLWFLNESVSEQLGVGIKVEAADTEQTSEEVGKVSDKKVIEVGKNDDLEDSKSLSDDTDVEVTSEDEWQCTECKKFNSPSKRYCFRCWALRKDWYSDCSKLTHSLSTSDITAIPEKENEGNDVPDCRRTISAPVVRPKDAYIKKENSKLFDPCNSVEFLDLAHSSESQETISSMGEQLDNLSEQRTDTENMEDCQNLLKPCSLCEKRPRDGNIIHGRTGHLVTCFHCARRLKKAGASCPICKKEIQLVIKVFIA
Target sequence (Q00987 whole entry, looked up): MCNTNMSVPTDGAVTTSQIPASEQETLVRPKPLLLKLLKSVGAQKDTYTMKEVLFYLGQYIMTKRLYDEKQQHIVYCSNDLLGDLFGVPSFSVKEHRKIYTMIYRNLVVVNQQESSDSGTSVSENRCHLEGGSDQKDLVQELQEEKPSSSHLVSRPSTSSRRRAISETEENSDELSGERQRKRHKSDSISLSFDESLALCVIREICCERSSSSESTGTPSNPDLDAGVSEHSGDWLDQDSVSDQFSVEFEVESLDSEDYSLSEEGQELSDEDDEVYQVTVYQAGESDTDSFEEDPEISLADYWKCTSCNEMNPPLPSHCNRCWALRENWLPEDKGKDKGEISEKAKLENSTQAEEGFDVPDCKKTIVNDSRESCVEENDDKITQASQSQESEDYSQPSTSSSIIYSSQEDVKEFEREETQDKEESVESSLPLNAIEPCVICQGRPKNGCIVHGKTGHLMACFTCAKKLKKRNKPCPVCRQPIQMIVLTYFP
Mdm2 MdmX conf: human Mdm2/MdmX binding inhibition, confirmed. shares compounds with Mdm2 MdmX PPI. luminescent assay. inhibition, % at 8 µM. 10,000 compounds, 55% hits. AID 489028; in the data active = inhibition above about 40%
FLuc counter: inhibits full-length luciferase, flagging false Mdm2/MdmX hits | 6,200 compounds, 77% hits | shares compounds with Mdm2 MdmX PPI | inhibition, % at 8 µM | SaOS-2 full-length luciferase counterscreen, luminescence;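 active = mean inhibition at 8 µM reaching about 37%, which flags the compound as non-specific, limit read from the data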;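 note: p53-null SaOS-2 cells with luciferase driven by a doxycycline-inducible promoter; compound on cells about two nights before reading with doxycycline added after day one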
Numbers without * were called inactive.

How did CC(=O)OCC1OC(n2cc(F)c(=O)[nH]c2=O)C(OC(C)=O)C1OC(C)=O (stereo not given) do in these assays?
697 NFkB inh: 5; Shn3 inh set2: 29; Jurkat NFkB inh: 31; Gli-Sufu antag: 5; Mdm2 MdmX PPI: 40

Results for CN(C)CCN(C(=O)/C=C/c1cccs1)c1nc2ccc(F)cc2s1 ?
697 NFkB inh: -18; Shn3 inh set2: 11; Jurkat NFkB inh: -8; Gli-Sufu antag: 2; Mdm2 MdmX PPI: 59*; Mdm2 MdmX conf: 43*; FLuc counter: 56*

What do the screens show for `Brc1ccc2c(c1)C(c1ccc(N3CCOCC3)cc1)=NNC(c1cccs1)=N2`?
697 NFkB inh: 5; Shn3 inh set2: 4; Jurkat NFkB inh: 26; Gli-Sufu antag: 16; Mdm2 MdmX PPI: 59*; Mdm2 MdmX conf: -5

What do the screens show for `CCN(c1ccccc1)S(=O)(=O)c1ccc(Cl)c(NC(=O)Nc2ccc(Cl)cc2C#N)c1`?
697 NFkB inh: -45; Shn3 inh set2: 21; Jurkat NFkB inh: 28; Gli-Sufu antag: 3; Mdm2 MdmX PPI: 99*; Mdm2 MdmX conf: 99*; FLuc counter: 56*

How did COc1ccc(-c2cn[nH]c2-c2ccc(OCc3ccccc3)cc2O)cc1OC do in these assays?
697 NFkB inh: -33; Shn3 inh set2: 27; Jurkat NFkB inh: 32; Gli-Sufu antag: 6; Mdm2 MdmX PPI: 53*; Mdm2 MdmX conf: 55*; FLuc counter: 43*

How did Cc1ccc2nc(NC(=O)c3ccccn3)sc2c1 do in these assays?
697 NFkB inh: -126; Shn3 inh set2: 55; Jurkat NFkB inh: 34; Gli-Sufu antag: 78*; Mdm2 MdmX PPI: 100*; Mdm2 MdmX conf: 90*; FLuc counter: 56*

What do the screens show for `O=C(Nc1ccccc1)Nc1nnc(Cc2ccc([N+](=O)[O-])cc2)s1`?
697 NFkB inh: 6; Shn3 inh set2: -1; Jurkat NFkB inh: -2; Gli-Sufu antag: -2; Mdm2 MdmX PPI: 66*; Mdm2 MdmX conf: 13

Results for O=c1[nH][nH]c(=O)c2nc(Nc3ccccc3)ncc12 ?
Shn3 inh set2: 6; Gli-Sufu antag: 0

How did COc1cccc(OC)c1C(=O)Nc1cc(C)nn1-c1nc2ccccc2[nH]1 do in these assays?
697 NFkB inh: 25; Shn3 inh set2: -8; Jurkat NFkB inh: 23; Gli-Sufu antag: 15; Mdm2 MdmX PPI: 77*; Mdm2 MdmX conf: 54*; FLuc counter: 63*

Results for COc1ccc2nc3cc(Cl)ccc3c(Nc3cc(C(C)C)c(O)cc3C)c2c1 ?
697 NFkB inh: -27; Shn3 inh set2: 17; Jurkat NFkB inh: -17; Gli-Sufu antag: 1; Mdm2 MdmX PPI: 94*; Mdm2 MdmX conf: 64*; FLuc counter: 64*

What do the screens show for `O=c1ccc(-c2ccc([N+](=O)[O-])cc2)nn1-c1ccccc1`?
697 NFkB inh: -5; Shn3 inh set2: -8; Jurkat NFkB inh: 3; Gli-Sufu antag: -5; Mdm2 MdmX PPI: 10

Results for COc1ccc(S(=O)(=O)N2CCOc3ccccc32)cc1 ?
697 NFkB inh: -40; Shn3 inh set2: -4; Jurkat NFkB inh: 49; Gli-Sufu antag: -8; Mdm2 MdmX PPI: 61*; Mdm2 MdmX conf: 63*; FLuc counter: 54*

What do the screens show for `CCOC(=O)C1(C(=O)OCC)C(C)CC(=O)N1c1ccccc1OC` (stereo not given)?
Shn3 inh set2: -13

What do the screens show for `COc1ccccc1NC(=O)Nc1nnc(CC(=O)Nc2ccccc2C)s1`?
697 NFkB inh: 21; Shn3 inh set2: 13; Jurkat NFkB inh: 18; Gli-Sufu antag: 5; Mdm2 MdmX PPI: 11

How did CCOC(=O)C1(C)CCCN(C(=O)c2ccc(OC)c(OC)c2)C1 (stereo not given) do in these assays?
Shn3 inh set2: 5

Results for COc1ccc([N+](=O)[O-])cc1NCc1ccccc1 ?
697 NFkB inh: -47; Shn3 inh set2: -138; Jurkat NFkB inh: -24; Gli-Sufu antag: -19; Mdm2 MdmX PPI: 70*; Mdm2 MdmX conf: 39; FLuc counter: 98*

What do the screens show for `COC(=O)c1ccccc1S(=O)(=O)C(C)(C)C`?
697 NFkB inh: 16; Shn3 inh set2: -5; Jurkat NFkB inh: -1; Gli-Sufu antag: 11; Mdm2 MdmX PPI: 2

Results for Cc1cc(NC(=O)c2sccc2C)n(-c2nc3ccccc3[nH]2)n1 ?
697 NFkB inh: -13; Shn3 inh set2: 7; Jurkat NFkB inh: -5; Gli-Sufu antag: 2; Mdm2 MdmX PPI: 59*; Mdm2 MdmX conf: 26

Results for CCOc1ccc(C2=CSC3=NCCN23)cc1Cl ?
697 NFkB inh: -1; Shn3 inh set2: 3; Jurkat NFkB inh: -10; Gli-Sufu antag: 11; Mdm2 MdmX PPI: 25

Results for CN(CC(=O)Nc1ccc(F)c(F)c1F)C(=O)CN1C(=O)C2CCCCC2C1=O (stereo not given) ?
697 NFkB inh: 9; Shn3 inh set2: 19; Jurkat NFkB inh: -13; Gli-Sufu antag: -7; Mdm2 MdmX PPI: 27

Results for O=[N+]([O-])c1ccc(NCCCc2ccccc2)cc1 ?
Shn3 inh set2: -8

What do the screens show for `C=CC[C@@H](CC(=O)N[C@H](CO)Cc1ccccc1)C(=O)NC[C@H](OC(=O)[C@@H](CC=C)Cc1ccc(F)cc1)c1ccccc1`?
697 NFkB inh: 6; Shn3 inh set2: -59; Jurkat NFkB inh: -1; Gli-Sufu antag: 12; Mdm2 MdmX PPI: 59*; Mdm2 MdmX conf: 55*; FLuc counter: 62*

Results for COCCNC(=S)NNC(=O)c1cc(C2CC2)nc2ccccc12 ?
697 NFkB inh: 5; Shn3 inh set2: 12; Jurkat NFkB inh: 3; Gli-Sufu antag: -7; Mdm2 MdmX PPI: -6

Results for CCOC(=O)c1cn(CC(=O)Nc2cccc(Cl)c2)nn1 ?
697 NFkB inh: 20; Shn3 inh set2: -5; Jurkat NFkB inh: -2; Gli-Sufu antag: -7; Mdm2 MdmX PPI: 16

Results for COC(=O)c1ccccc1-n1cccc1C(=O)NP(=O)(N1CCOCC1)N1CCOCC1 ?
697 NFkB inh: 8; Shn3 inh set2: -5; Jurkat NFkB inh: 5; Gli-Sufu antag: -2; Mdm2 MdmX PPI: 13

What do the screens show for `O=C(Cn1ncc(Cl)c(Cl)c1=O)c1ccc2c(c1)OCCO2`?
697 NFkB inh: -34; Shn3 inh set2: 12; Jurkat NFkB inh: -1; Gli-Sufu antag: -25; Mdm2 MdmX PPI: 100*; Mdm2 MdmX conf: 82*; FLuc counter: 52*

How did Cc1ccc(N/C(N)=N/c2nc(C)cc(C)n2)cc1 do in these assays?
697 NFkB inh: 4; Shn3 inh set2: 17; Jurkat NFkB inh: 3; Gli-Sufu antag: 44; Mdm2 MdmX PPI: 13
